# Hit rate of the full screen: of about 52,000 compounds, about 1,700 (3.3%) were called active. Rule as the data show it: active = survival mostly below about 52% (no sharp cut-off); inactive = mostly above about 56%. The entries come from a sample that favours actives as a whole.
# Test system: Wild type
# Assay: growth inhibition of S. aureus wild type versus tarO mutant, primary screen, teichoic acid synthesis inhibitors, RN4220, OD600 (AID 463173)
# Details: S. aureus RN4220 wild type/DeltatarO growth, OD600, 18 h, stronger effect = lower value, screened at 18.75 µg/mL (by protocol)
row,Compound,survival
1,Cc1c(-c2cccc(NC(=O)Cc3ccccc3)c2)nc2ncccn12,73% (inactive)
2,COc1cccc2cc(C(=O)Nc3ccc(CC(=O)O)cc3)c(=O)oc12,73% (inactive)
3,Cc1cccc(-c2noc(CN(C(C)C)S(=O)(=O)c3ccc(Br)cc3)n2)c1,72% (inactive)
4,CCn1cc2nc(SCc3ccc(F)cc3)n(CCc3ccccc3)c(=O)c2n1,77% (inactive)
5,COc1ccc(-c2nnc(SCc3cccc(Cl)c3)o2)cc1,13% (active)
6,CCn1ccc2c(OCC(=O)Nc3ccccc3C)cccc2c1=O,0% (active)
7,O=C(CSc1nccn1Cc1ccccc1)Nc1nc2ccccc2s1,121% (inactive)
8,Cc1ccc(NC(=O)CSc2nc3ccccc3n2CC(=O)N(C)C2CCCCC2)cc1C,78% (inactive)
9,COc1ccc(NC(=O)c2cc3c(=O)n(Cc4cccs4)ccc3nc2C)cc1,59% (inactive)
10,COc1ccccc1NC(=O)CCn1cnc2ccccc2c1=O,76% (inactive)
11,CCCCNC(=O)c1nn(-c2ccc(C)cc2)c(=O)n(C)c1=O,68% (inactive)
12,S=c1nc[nH]c2c1oc1ccccc12,96% (inactive)
13,CC1CCCCN1CCCNC(=O)Cn1ncc2c3ccccc3n(Cc3ccccc3F)c2c1=O (centres undefined),90% (inactive)
14,Cc1cc(C)c(NC(=O)CSc2ccnc(=O)[nH]2)c(C)c1,74% (inactive)
15,COC(=O)c1ccc(Cn2nnc3sc4c(c3c2=O)CCC(C)C4)cc1 (centres undefined),75% (inactive)
16,CCOc1ccc(CCNC(=O)c2cnc3c(-c4ccc(F)cc4)c(C)nn3c2C)cc1OCC,159% (inactive)
17,CCOc1ccc(NC(=O)c2cnn3c2NC(c2ccccc2)=CC3c2cccc(OC)c2OC)cc1 (centres undefined),85% (inactive)
18,COc1ccc(NC(=O)c2csc3c2CCCCC3)cc1,72% (inactive)
19,CCCCSCCCNC(=O)c1cc(-c2cccnc2)nc2ccc(S(=O)(=O)N3CCC(C)CC3)cc12,89% (inactive)
20,CCOc1ccc2nc(Cl)c(CN(Cc3ccco3)C(=O)N(C)C)cc2c1,109% (inactive)
21,Cc1oc2ncnc(N3CCCCC3)c2c1C(=O)N1CCN(c2cccc(C(F)(F)F)c2)CC1,87% (inactive)
22,COc1ccc2cc(C(=O)NCc3ccc4c(c3)CCN4C(=O)c3ccc(C)cc3)[nH]c2c1,84% (inactive)
23,Cc1nc2nc(SCC(=O)NCCc3ccccc3)nn2c(C)c1Cc1c(F)cccc1Cl,65% (inactive)
24,Cc1cc(C)cc(NC(=O)N2CCN(c3cc(-c4noc(C)n4)ccc3C)CC2)c1,76% (inactive)

row,Compound,survival
1,COc1ccccc1NC(=O)c1c(NC(=O)c2cccs2)sc2c1CCC(C(C)(C)C)C2 (centres undefined),118% (inactive)
2,COc1ccccc1Nc1nc(-c2ccccc2F)nc2ccccc12,73% (inactive)
3,Cc1ccc(C)c(Nc2cc(C(=O)NCCCN(C)C3CCCCC3)c3ccccc3n2)c1,99% (inactive)
4,CC(C)(C)C1CCc2c(sc(NC(=O)c3ccccc3F)c2C(=O)NCc2ccco2)C1 (centres undefined),70% (inactive)
5,O=C(CCCCn1c(=O)c2ccccc2n(Cc2cccc(Cl)c2)c1=O)NCc1ccc2c(c1)OCO2,98% (inactive)
6,COc1ccc(C(=O)Nc2cc(-c3nc4ccccc4s3)ccc2OC)cc1,5% (active)
7,Cc1ccccc1-c1nnc(SCC(=O)N2CCCc3ccccc32)o1,15% (active)
8,Cc1ccc(-c2nn(CC(=O)NC3CCCC3)c3c2cnc2ccc(F)cc23)cc1C,74% (inactive)
9,Cc1ccccc1OCC(=O)NCCN1CCCC1,113% (inactive)
10,Cc1cccc(-c2nc(CCNC(=O)Cc3ccccc3)cs2)c1,-1% (active)
11,Cc1cc(C)cc(OC(C)C(=O)Nc2nonc2-c2ccc(Br)cc2)c1 (centres undefined),17% (active)
12,CCOc1ccc(C(=O)Nc2ccc(OCc3cc(=O)n4cccc(C)c4n3)cc2)cc1,14% (active)
13,CC(=O)c1ccc(NC(=O)Cn2cc3c(n2)CCCC3)cc1,82% (inactive)
14,Cc1nc2c3ccccc3nc(NNC(=O)CCC(=O)N3CCN(c4ccccc4)CC3)n2n1,81% (inactive)
15,Cc1ccsc1CN(C(=O)c1ccc(OCC(C)C)cc1)C1CCS(=O)(=O)C1 (centres undefined),85% (inactive)
16,Cc1ccc(NC(=O)C(=O)NCCc2csc3nc(-c4ccccc4C)nn23)cc1Cl,82% (inactive)
17,O=C(/C=C/c1cn(CC(O)CN2CCCCCC2)c2ccccc12)c1ccccc1 (centres undefined),67% (inactive)
18,Cc1ccc(NC(=O)c2ccc(-c3cccc(Cl)c3C)o2)cc1,1% (active)
19,COc1ccc(NC(=O)Cn2c(=O)n(CCC(=O)NCCc3ccc(OC)c(OC)c3)c(=O)c3ccccc32)cc1Cl,92% (inactive)
20,CCC(C(=O)Nc1cc(F)ccc1F)n1nc(-c2cc(C)ccc2C)ccc1=O (centres undefined),75% (inactive)
21,COc1ccc(/C=C/C(=O)Nc2ccc(Cl)c(Cl)c2)cc1,80% (inactive)
22,CN1CCN(C(=O)c2cnn(-c3ccc(F)cc3F)c2C2CCN(C(=O)OC(C)(C)C)CC2)CC1,87% (inactive)
23,CCCC(=O)Nc1ccc(NC(=O)c2sc3ccccc3c2Cl)cc1,128% (inactive)
24,Cc1ccc(CNC(=O)C2CCCCN2S(=O)(=O)c2ccc(F)cc2)cc1 (centres undefined),91% (inactive)

row,Compound,survival
1,O=c1c(S(=O)(=O)c2ccc(Cl)cc2)cn(Cc2ccc(F)cc2)c2ccc(F)cc12,130% (inactive)
2,Cc1cc(C)cc(NC(=O)CSc2oc(-c3cccs3)nc2S(=O)(=O)c2ccc(Br)cc2)c1,75% (inactive)
3,CC(C)CN(CCNC(=O)c1cn(C)c2ccc(S(=O)(=O)N3CCOCC3)cc2c1=O)CC(C)C,82% (inactive)
4,O=C(Nc1nnc(S(=O)(=O)N2CCc3ccccc32)s1)c1cccc(Cl)c1,12% (active)
5,CC(=O)Nc1ccc(NC(=O)CSc2nccn2Cc2ccc3c(c2)OCO3)cc1,72% (inactive)
6,CCc1ccccc1NC(=O)CCn1nc(C)c2c(C)n(-c3ccccc3)nc2c1=O,88% (inactive)
7,c1ccc(OCCn2c(COc3ccccc3)nc3ccccc32)cc1,-15% (active)
8,Cc1ccc(N(C)C(=O)C2CCN(S(=O)(=O)c3cn(C)cn3)CC2)cc1,10% (active)
9,Cc1cccc(Cn2cccc2CNS(=O)(=O)c2ccc(Br)cc2)c1,64% (inactive)
10,Cc1ccccc1Cc1c(C)nc2c(-c3ccccc3)c(C)[nH]n2c1=O,-13% (active)
11,CCC1CCCCN1CCCNC(=O)c1ccc2c(c1)sc1nc(-c3ccc(F)cc3)cn12 (centres undefined),6% (active)
12,Cc1ccc2cccc(NC(=O)c3cccc4ccccc34)c2n1,-10% (active)
13,CCOC(=O)c1ccccc1NC(=O)Cc1c(C(=O)O)c(C)cn1C,-1% (active)
14,CCOC(=O)CSc1nc2sc3c(c2c(=O)n1-c1ccccc1)CCC(C(C)(C)C)C3 (centres undefined),70% (inactive)
15,Cc1ccc(CSc2nnc(-c3ccc(O)cc3)o2)cc1,108% (inactive)
16,CCOC(=O)c1c(C)oc2nc(C)nc(Nc3ccc(CC)cc3)c12,115% (inactive)
17,COc1ccccc1NC(=O)CSc1ncc(CO)n1Cc1ccc(F)cc1,121% (inactive)
18,O=C(Nc1ccc(OC(F)(F)F)cc1)c1cc(-c2ccc(Cl)cc2)on1,105% (inactive)
19,CCc1ccc(CNc2ncnc3onc(-c4ccc(Cl)cc4)c23)cc1,48% (inactive)
20,O=C(NCc1ccc(F)cc1)c1c2c(nc3ccccc13)C(=O)N(C1CCCCC1)C2,99% (inactive)
21,COc1ccc(CNC(=O)CCc2c(C)c3cc4c(C)coc4c(C)c3oc2=O)cc1OC,82% (inactive)
22,Cc1cc(Br)ccc1NC(=O)C1CCN(S(=O)(=O)c2ccc(Br)s2)CC1,70% (inactive)
23,O=C(NCCC1=CCCCC1)c1ccc2c(c1)N(Cc1ccc(Cl)cc1)C(=O)c1ccccc1S2(=O)=O,104% (inactive)
24,CCCN1C(=O)C(NC(=O)c2ccccc2OC)(C(F)(F)F)C(C(=O)OC)=C1C (centres undefined),78% (inactive)

row,Compound,survival
1,Cc1cc(C)cc(NC(=O)c2cc(S(=O)(=O)NCCC3=CCCCC3)ccc2F)c1,80% (inactive)
2,CCCCCSc1nc2sc3c(c2c(=O)n1-c1ccc(OC)cc1)CCN(C(C)=O)C3,-21% (active)
3,Fc1ccc(-c2noc3ncnc(NCC4CCN(Cc5ccc(Cl)cc5)CC4)c23)cc1,81% (inactive)
4,CCN(c1ccc(C)cc1C)S(=O)(=O)c1nnc(NC(=O)c2ccc(F)cc2)s1,20% (inactive)
5,COc1cccc(-c2cc(C(=O)Nc3cnn(Cc4ccc(Cl)cc4Cl)c3)no2)c1,112% (inactive)
6,COc1ccc(C2=C(C)C(=NCc3ccc(OC(C)C)cc3)NS2(=O)=O)cc1,86% (inactive)
7,CCC(=O)N1CCc2cc(Br)cc(S(=O)(=O)N3CCC(C(=O)Nc4cccc(C)c4)CC3)c21,94% (inactive)
8,CCc1c(C)nc2nncn2c1Nc1cccc(C)c1,91% (inactive)
9,COc1cc2c(cc1OC)C(COc1cc(C)cc(C)c1)N(C(=O)c1ccc(S(=O)(=O)N3CCCC3)cc1)CC2 (centres undefined),45% (inactive)
10,COc1ccc(NC(=O)c2ccco2)cc1NC(=O)C(C)Oc1ccc(Cl)cc1Cl (centres undefined),6% (active)
11,CCn1c(O)c(/C=C/c2nc3ccccc3n2CC)sc1=S,108% (inactive)
12,COc1cccc(N2CCN(C(=O)c3cnc4c(-c5ccccc5)c(C)nn4c3C)CC2)c1,76% (inactive)
13,CCOC(=O)c1c(C)n(-c2ccccc2)c2ccc(OC(=O)COc3ccc(Cl)cc3)cc12,78% (inactive)
14,Cc1ccccc1CNC(=O)c1ccc(CSc2nc3cccnc3n2Cc2ccccc2)cc1,47% (inactive)
15,COc1cccc(-c2cc(C(F)(F)F)nc(-n3nc(C)c(Br)c3C)n2)c1,80% (inactive)
16,O=C(CSc1nnc(-c2cccc(F)c2)o1)N1c2ccccc2Sc2ccccc21,103% (inactive)
17,COc1ccc(CC(=O)Nc2cc(-c3cn4cccnc4n3)ccc2C)cc1OC,85% (inactive)
18,COc1ccc(-c2cc(C)no2)cc1S(=O)(=O)N1CCOc2ccccc21,80% (inactive)
19,COc1ccc(CN(CCC(c2ccc3c(c2)OCO3)c2ccccc2OC)C(C)=O)cc1 (centres undefined),8% (active)
20,CCCCN1CC(c2nc3ccccc3n2CCCCOc2cc(C)ccc2C)CC1=O (centres undefined),-6% (active)
21,COC(=O)C1=C(C)N(C(C)C)C(=O)C1(NC(=O)c1ccc(C(C)(C)C)cc1)C(F)(F)F (centres undefined),65% (inactive)
22,CN(Cc1nc(-c2ccc(Cl)cc2)no1)S(=O)(=O)c1ccccc1,82% (inactive)

# From PubChem BioAssay AID463173 (ICCB-Longwood Screening Facility, Harvard Medical School, 2010)
